Screening results from PubChem BioAssay.
This is a sample that favours compounds with a hit; in the whole collection about 2.4% have one here.
D2 ag-1: Beta-Arrestin HTS for Positive Allosteric Modulators of the Human D2 Dopamine Receptor: Agonists. D(2) dopamine receptor (Homo sapiens), P14416. DiscoveRx PathHunter D2 beta-arrestin, luminescence, 90 min; 100% = 57 uM dopamine signal. activation, % (no concentration beside the values). 0.084% of 360,000 active. AID 624465, 2012; in the data active means activation above about 40%; inconclusive means between about 15% and that limit
Target sequence (P14416 whole entry, looked up): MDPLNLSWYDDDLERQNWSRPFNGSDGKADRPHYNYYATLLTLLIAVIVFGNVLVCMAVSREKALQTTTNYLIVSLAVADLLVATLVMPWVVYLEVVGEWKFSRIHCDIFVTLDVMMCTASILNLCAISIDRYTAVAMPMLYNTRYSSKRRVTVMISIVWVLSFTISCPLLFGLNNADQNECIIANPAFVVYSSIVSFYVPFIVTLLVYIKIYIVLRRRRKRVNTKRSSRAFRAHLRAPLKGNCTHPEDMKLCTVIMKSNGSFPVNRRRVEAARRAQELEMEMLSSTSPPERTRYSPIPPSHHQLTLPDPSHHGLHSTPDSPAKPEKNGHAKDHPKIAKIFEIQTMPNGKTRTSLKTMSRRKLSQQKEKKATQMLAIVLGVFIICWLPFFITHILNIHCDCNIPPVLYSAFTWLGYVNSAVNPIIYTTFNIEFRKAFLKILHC
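DiscoveRx PathHunter D2 beta-arrestin cells (2,100/well) attached overnight, then compound-stimulated 90 min at 37 C in HBSS/10 mM HEPES/0.1% Tween-20 buffer; beta-galactosidase complementation read by luminescence after 1 h at ambient temperature. Dopamine 57 uM final (EC100) as control.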
D2 PAM-1: HTS Assay for Positive Allosteric Modulators of the Human D2 Dopamine Receptor: Primary Screen for Potentiators | D(2) dopamine receptor (Homo sapiens), P14416 | 0.34% of 340,000 active | AID 485347, 2010 | potentiation, % at 10 µM | HEK293 T-REx D2, calcium flux, EC20 dopamine potentiation;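 active means potentiation over 3 SD above the plate norm, cut at about 30% in these data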
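Potentiation of an EC20 dopamine calcium response measured kinetically over 180 s, after a preceding 180 s compound-only read flagging agonists. Cells: inducible Hek293 Trex D2 line, 4000/well, cultured overnight at 30 C before dye loading.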
D2 PAM-2: Beta-Arrestin HTS for Positive Allosteric Modulators of the Human D2 Dopamine Receptor: Potentiators; DiscoveRx D2 beta-arrestin cells, luminescence, 90 min; 100% = 57 uM dopamine signal; D(2) dopamine receptor (Homo sapiens), P14416; AID 624464, 2012; potentiation, % (no concentration beside the values); 0.23% of 360,000 active; in the data active means potentiation above about 50%; inconclusive means mostly about 30% to 49%
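PathHunter D2 cells, attached overnight at 37 deg C, received compound in DMSO plus dopamine at EC20 (50 nM final) for 90 min at 37 deg C. Beta-arrestin recruitment was read as luminescence after 1 h with detection reagent at ambient temperature.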
D2 antagonist: HTS Assay for Allosteric Antagonists of the Human D2 Dopamine Receptor: Primary Screen for Antagonists. 2% of 340,000 active. inhibition, % at 10 µM. HEK293 TREx D2 cells, calcium flux, dopamine EC80. D(2) dopamine receptor (Homo sapiens), P14416. AID 485344, 2010; in the data active means inhibition above about 30%; inactive means below that, where a call was filed
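Antagonism is scored as inhibition of an EC80 dopamine-evoked calcium signal in a force-coupled, tetracycline-inducible HEK293 T-REx D2 line, with compound present 180 s before agonist.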
D2 ag-2: HTS Assay for Allosteric Agonists of the Human D2 Dopamine Receptor: Primary Screen for Agonists; activation, % at 2 µM; D(2) dopamine receptor (Homo sapiens), P14416; AID 485358, 2010; HEK293 T-REx D2 cells, calcium flux agonist mode; 0.53% of 340,000 active;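 active means activation over 3 SD above normal in the single-dose calcium agonist read, cut at about 30% in these data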
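HEK293 Trex D2 cells, tetracycline-induced, o/n 30 C 5% CO2; no-wash Ca dye, RT 30–90 min; 10-cycle baseline, 23 nl cpd added, kinetic Ca read 180 s; agonist hits = positive Ca response.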
Numbers stand for hits; n = inactive; u = inconclusive; x = no result given; ! = a repeat was not active.

SMILES	D2 ag-1	D2 PAM-1	D2 PAM-2	D2 antagonist	D2 ag-2
O=C(Nc1ccccc1)Nc1ccccc1Br	n	n	n	42	n
Cc1ccc(C)c(Nc2c(F)c(F)c(F)c(F)c2C(=O)O)c1	n	32	n	n	n
Cn1c(SCc2ccc(F)cc2)nnc1-c1cnccn1	n	n	n	n	n
OC(COCc1ccccc1)CN1CCc2ccccc2C1 (stereo unspecified)	n	n	n	47	n
Cn1c(=O)c2c(-c3ccccc3)n(-c3ccccc3S)cc2n(C)c1=O	n	x	x	x	x
N#CCC(=O)Nc1ccc(C(=O)OCC(=O)NCc2ccc3c(c2)OCO3)cc1	n	n	n	44.0	n
O=C1Cc2cc(S(=O)(=O)N3CCN(c4ccccc4)CC3)ccc2N1	n	n	n	n	n
Cc1cc(C)c(NC(=O)Cn2c(=O)n(CCC(=O)NCc3ccc4c(c3)OCO4)c(=O)c3ccccc32)c(C)c1	x	n	x	x	n
COc1cc(-c2noc(C)c2C#CC2(N)CCCCC2)cc(OC)c1OC	n	n	n	n	n
COc1ccc(-c2nn3c(=O)cc(CN4CCN(C(=O)Nc5cc(C)ccc5C)CC4)nc3s2)cc1	x	n	x	x	n
Cc1ccc(/C=N/NC(=O)Cn2nnc(N)n2)cc1	n	n	n	41.0	n
CC(=O)c1ccc(N2CCN(C(=O)c3ccc(-c4ccccc4)cc3)CC2)cc1	n	n	n	n	n
CC(=O)NNC(=O)CN1C(=O)/C(=C/c2ccccc2)SC1=S	n	n	n	74	n
O=C(CCN1C(=O)C2C3C=CC(C3)C2C1=O)N1CC(=O)N(CCc2ccccc2)C(=O)C1 (stereo unspecified)	n	n	n	31.3	n
c1ccc(Nc2ccccc2Nc2ccccn2)nc1	n	n	n	33.7	n
OC(COc1ccccc1F)CN1CCC(Cc2ccccc2)CC1 (stereo unspecified)	n	n	n	64.8	n
CC(C)(C)OC(=O)N[C@@H](Cc1ccccc1)C(=O)NCC1CCC(C(=O)N[C@@H](CC(=O)O)C(=O)O)CC1 (stereo partly specified)	n	n	n	n	n
C=CCc1cccc(C=Nc2c[nH]c(=O)[nH]c2=O)c1O	n	n	n	n	n
COc1ccc(NC(=O)CCS(=O)(=O)c2nc(-c3ccc4c(c3)OCO4)cc(C(F)(F)F)n2)cc1	x	n	x	x	n
Cc1ccc(C(C(=O)NC(C)(C)C)N(CC2CCCO2)C(=O)CCC(=O)Nc2ccccn2)cc1 (stereo unspecified)	n	n	n	n	n
CCOC(=O)CN(C(=O)CSc1nnc2c(n1)[nH]c1c(C)cc(C)cc12)c1ccccc1	x	n	x	61	n
O=C(N/C=C/n1cnc2cc(C(F)(F)F)ccc21)c1ccccc1F	n	83	n	n	n
O=C(NCc1ccccc1Cl)c1ccc(S(=O)(=O)NCc2ccco2)cc1	n	n	n	n	n
Cn1c(=O)c2sccc2n2c(CCCC(=O)Nc3ccc(F)c(F)c3)nnc12	x	n	x	x	n
CCn1c(Cc2ccccc2)nnc1SCC(=O)Nc1ccc(N2CCOCC2)c(Cl)c1	n	n	n	39	n
SMILES	D2 ag-1	D2 PAM-1	D2 PAM-2	D2 antagonist	D2 ag-2
Cc1cc(Oc2ccc(=O)n(C)n2)nc(SCCOc2ccccc2)n1	n	n	n	n	n
c1ccc(N2CCN(Cc3ccc4c(c3)OCO4)CC2)nc1	65	x	91	x	x
O=C(CSc1nc2ccc(N3CCOCC3)cc2c(=O)n1CCc1ccccc1)NCC1CCCO1 (stereo unspecified)	n	x	n	41	n
O=c1cc(-c2ccco2)nc(SCc2cccc(Cl)c2)[nH]1	n	n	54	n	n
CC(CCc1ccccc1)NC(=O)c1ccc(C(=O)NC(C)CCc2ccccc2)cc1 (stereo unspecified)	n	n	n	n	n
Cc1ccc(OCC(=O)Nc2ccc3c(c2)nc(CCN2CCN(c4ccccn4)CC2)n3C)cc1	n	x	n	x	x
COc1cc(NC(=O)CSc2nnc(C)n3c2cc2oc(C)cc23)cc(OC)c1	x	n	x	x	n
COc1cccc(/C=C/C(=O)Nc2ccc(C(=O)Nc3cccc(S(N)(=O)=O)c3)cc2)c1OC	n	n	n	77	n
O=C(Cn1c(NCCCCl)nc2ccccc21)c1ccccc1	n	n	n	n	n
Cn1cccc1CNCc1ccccc1Cl	n	n	n	n	50
CN(C)C=NC(=O)c1cc(C(=O)c2ccccc2)c[nH]1	n	n	n	33	n
Cc1cc(C)c(NC(=O)C(C)N2CCCCCC2)c(C)c1 (stereo unspecified)	n	n	n	n	n
CC(C)NC(=O)CN1C(=O)C(C)(C)Oc2ccc(C(=O)NC3CCCCC3)cc21	n	n	n	32	n
CCOc1cccc(CNc2ccc(O)cc2)c1OCc1ccc(Cl)cc1	u	n	90.7	n	n
CCc1ccc(S(=O)(=O)NCCc2csc3nc(-c4ccccc4)nn23)s1	x	n	x	x	n
Cc1cc(C)nc(/N=C(\N)Nc2ccc(S(=O)(=O)O)cc2)n1	n	n	n	n	n
CCC12CSc3nc(Cl)ccc3N1C(=O)C(=O)N2C (stereo unspecified)	n	n	n	n	n
CC1CCCN(CCCNS(=O)(=O)c2cc(Br)cc3c2N(C(=O)C2CC2)CC3)C1 (stereo unspecified)	n	x	n	x	x
O=C(Cn1cnc2c(nnn2-c2ccccc2)c1=O)NCc1ccco1	n	n	n	39.9	n
CCN1CCN(c2nc(N(C)c3ccccc3)nc(N)c2[N+](=O)[O-])CC1	n	n	n	49.5	n
CC(=O)N1CCOc2cc(S(=O)(=O)Nc3cccc(C(F)(F)F)c3)c(Cl)cc21	x	n	x	x	n
COc1cc2c(cc1OC)CN(C(=O)CCCN1C(=O)c3ccccc3C1=O)CC2	n	n	n	n	n
COc1ccc2ccccc2c1/C=N/NC(=O)c1cccc(Br)c1	n	n	n	n	n
Oc1ccc(NCc2ccccc2OCc2ccccc2)cc1	u	n	97	n	n
CCOc1ccc(C(c2c(O)cc(C)n(Cc3ccco3)c2=O)N2CCN(C)CC2)cc1 (stereo unspecified)	x	n	x	x	n
Nc1nonc1-c1nc2ccccc2n1CC(=O)N1CCCCC1	n	n	n	n	n
O=C(COC(=O)c1ccccc1)c1ccc(S(=O)(=O)N2CCCCC2)cc1	n	n	n	n	n
